According to PubChem BioAssay (EPA / NIEHS):
Active and inactive are the calls of the source. The calls were made as follows: active = hit-call score of the fitted dose curve at least 0.9, where 1 is the maximum; inactive = score below 0.9.

Experiments:
Conditions in all cases: mRNA level, 48 h; actives raise or lower the signal
[1] = read-out: 3-Hydroxy-3-Methylglutaryl-CoA Synthase 2 (HMGCS2), HMGCS2 (gene 3158); assay: LTEA_HepaRG_HMGCS2: Life Technologies and Expression Analysis (LTEA) Assay for 3-Hydroxy-3-Methylglutaryl-CoA Synthase 2 (HMGCS2) using HepaRG (AID 2283504)
Method in brief: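 qRT-PCR read-out of HMGCS2 transcript, normalised to three housekeeping genes, in HepaRG cells after 48 h chemical exposure. Eight-point curves from 100 uM, half-log dilutions, 0.5% DMSO vehicle; gain or loss fitted relative to DMSO baseline.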

[2] = read-out: HGF (gene 3082); assay: LTEA_HepaRG_HGF: Life Technologies and Expression Analysis (LTEA) Assay for Hepatocyte Growth Facto (HGF) using HepaRG (AID 2283505)
Method in brief: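 HepaRG, 48 h dosing, 8-pt half-log series from 100 uM in 0.5% DMSO, duplicates. Readout: TaqMan qRT-PCR of HGF mRNA, housekeeping-normalized; bidirectional curve fit vs DMSO baseline.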

[3] = read-out: Intercellular Adhesion Molecule 1 (ICAM1), ICAM1 (gene 3383); assay: LTEA_HepaRG_ICAM1: Life Technologies and Expression Analysis (LTEA) Assay for Intercellular Adhesion Molecule 1 (ICAM1) using HepaRG (AID 2283507)
Method in brief: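 HepaRG, 48 h exposure, 8-pt half-log series from 100 uM, 0.5% DMSO vehicle, duplicates. Readout: TaqMan qRT-PCR mRNA, housekeeping-normalized (ACTB/GAPDH/POLR2A). Bidirectional curve fit vs DMSO baseline.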

[4] = read-out: Insulin-like growth factor-binding protein 1 (IGFBP1), IGFBP1 (gene 3484); assay: LTEA_HepaRG_IGFBP1: Life Technologies and Expression Analysis (LTEA) Assay for Insulin-like growth factor-binding protein 1 (IGFBP1) using HepaRG (AID 2283508)
Method in brief: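 qRT-PCR mRNA read-out (TaqMan, Fluidigm array), normalised to three housekeeping genes; HepaRG cells, 48 h exposure, 8-pt half-log series from 100 uM, 0.5% DMSO vehicle; bidirectional curve fit vs DMSO baseline.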

[5] = read-out: Interleukin 6 (IL6), IL6 (gene 3569); assay: LTEA_HepaRG_IL6: Life Technologies and Expression Analysis (LTEA) Assay for Interleukin 6 (IL6) using HepaRG (AID 2283509)
Method in brief: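 qRT-PCR read-out of IL6 transcript, normalized to three housekeeping genes, after 48 h chemical exposure of HepaRG cells; 8-point half-log series, top 100 uM, 0.5% DMSO vehicle. Bidirectional curve fitting against DMSO baseline.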

[6] = read-out: Interleukin 6 Receptor (IL6R), IL6R (gene 3570); assay: LTEA_HepaRG_IL6R: Life Technologies and Expression Analysis (LTEA) Assay for Interleukin 6 Receptor (IL6R) using HepaRG (AID 2283510)
Method in brief: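 HepaRG, 48 h exposure, 8-pt half-log series, top 100 uM, 0.5% DMSO vehicle, duplicates. Read-out: TaqMan qRT-PCR of IL6R transcript, housekeeping-gene normalized. Gain or loss fitted relative to DMSO baseline.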

[7] = read-out: Potassium channel subfamily K member 1 (KCNK1), KCNK1 (gene 3775); assay: LTEA_HepaRG_KCNK1: Life Technologies and Expression Analysis (LTEA) Assay for Potassium channel subfamily K member 1 (KCNK1) using HepaRG (AID 2283511)
Method in brief: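 HepaRG, 48 h exposure, 8-pt half-log series top 100 uM, 0.5% DMSO vehicle, duplicates. Readout: KCNK1 transcript by qRT-PCR (Fluidigm array), housekeeping-normalized; bidirectional curve fit relative to DMSO baseline.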

[8] = read-out: Keratin 19 (KRT19), KRT19 (gene 3880); assay: LTEA_HepaRG_KRT19: Life Technologies and Expression Analysis (LTEA) Assay for Keratin 19 (KRT19) using HepaRG (AID 2283512)
Method in brief: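 HepaRG, 48 h chemical exposure, 8-pt half-log CRC from 100 uM, 0.5% DMSO vehicle, duplicates. Readout: TaqMan qRT-PCR of KRT19 mRNA, housekeeping-normalized (ACTB/GAPDH/POLR2A). Bidirectional fit vs DMSO baseline.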

[9] = read-out: JUN Transcription Factor, JUN (gene 3725); assay: LTEA_HepaRG_JUN: Life Technologies and Expression Analysis (LTEA) Assay for JUN Transcription Factor using HepaRG (AID 2283513)
Method in brief: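 HepaRG, 48 h exposure, 8-pt half-log series top 100 uM, 0.5% DMSO, duplicate. JUN mRNA by qRT-PCR (Fluidigm), housekeeping-normalized (ACTB/GAPDH/POLR2A); bidirectional curve fit vs DMSO baseline.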

[10] = read-out: Lipase C (LIPC), LIPC (gene 3990); assay: LTEA_HepaRG_LIPC: Life Technologies and Expression Analysis (LTEA) Assay for Lipase C (LIPC) using HepaRG (AID 2283514)
Method in brief: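 HepaRG, 48 h exposure, 8-pt half-log series from 100 uM in 0.5% DMSO, duplicates. Readout: LIPC mRNA by Fluidigm qRT-PCR, housekeeping-normalized (ACTB/GAPDH/POLR2A). Gain or loss fitted bidirectionally against DMSO baseline.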

[11] = read-out: matrix metalloproteinase-10 (MMP10), MMP10 (gene 4319); assay: LTEA_HepaRG_MMP10: Life Technologies and Expression Analysis (LTEA) Assay for matrix metalloproteinase-10 (MMP10) using HepaRG (AID 2283517)
Method in brief: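 Transcript levels come from Fluidigm qRT-PCR normalized to three housekeeping genes, with curves fitted bidirectionally against 0.5% DMSO. Human HepaRG cells were dosed for 48 hours at concentrations up to 100 uM.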

[12] = read-out: MYC, MYC (gene 4609); assay: LTEA_HepaRG_MYC: Life Technologies and Expression Analysis (LTEA) Assay for MYC using HepaRG (AID 2283518)
Method in brief: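 qRT-PCR read-out of MYC transcript (Fluidigm TaqMan, housekeeping-normalized) after 48 h chemical exposure of HepaRG cells; eight concentrations, top 100 uM, half-log steps. Bidirectional curve fitting against 0.5% DMSO vehicle baseline.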

[13] = read-out: matrix metalloproteinase-3 (MMP3), MMP3 (gene 4314); assay: LTEA_HepaRG_MMP3: Life Technologies and Expression Analysis (LTEA) Assay for matrix metalloproteinase-3 (MMP3) using HepaRG (AID 2283519)
Method in brief: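 qRT-PCR read-out of MMP3 mRNA (normalised to three housekeeping genes) in HepaRG liver cells after 48 h chemical exposure; 8-point half-log series, top 100 uM, 0.5% DMSO vehicle. Bidirectional curve fitting against DMSO baseline.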

[14] = read-out: Paternally Expressed 10 (PEG10), PEG10 (gene 23089); assay: LTEA_HepaRG_PEG10: Life Technologies and Expression Analysis (LTEA) Assay for Paternally Expressed 10 (PEG10) using HepaRG (AID 2283520);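 as to AC50: PEG10 transcript by qRT-PCR normalised to ACTB GAPDH and POLR2A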
Method in brief: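 qRT-PCR read-out: PEG10 mRNA normalised to three housekeeping genes, fitted bidirectionally against 0.5% DMSO vehicle. HepaRG cells received test chemicals for 48 h in serum-free induction medium, 8 points, top 100 uM, half-log steps.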

[15] = read-out: Nuclear factor NF-kappa-B p105 subunit (Homo sapiens) (UniProt P19838); assay: LTEA_HepaRG_NFKB1: Life Technologies and Expression Analysis (LTEA) Assay for Nuclear Factor Kappa B Subunit 1 (NFKB1) using HepaRG (AID 2283521);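 also: TaqMan qRT-PCR transcript normalised to ACTB GAPDH and POLR2A housekeeping genes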
Method in brief: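 Differentiated human HepaRG cells were exposed for 48 h in serum-free induction medium to eight concentrations (top 100 uM, half-log steps, 0.5% DMSO), in duplicate. NFKB1 mRNA was measured by TaqMan qRT-PCR, normalized to ACTB/GAPDH/POLR2A, and fitted bidirectionally against DMSO.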

[16] = read-out: Protein phosphatase 2A (PPP2R4), PTPA (gene 5524); assay: LTEA_HepaRG_PPP2R4: Life Technologies and Expression Analysis (LTEA) Assay for Protein phosphatase 2A (PPP2R4) using HepaRG (AID 2283522)
Method in brief: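 HepaRG, 48 h exposure, 8-pt half-log series from 100 uM, 0.5% DMSO vehicle, duplicates. Readout: PPP2R4 mRNA, Fluidigm qRT-PCR, housekeeping-normalized. Bidirectional curve fit vs DMSO baseline.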

[17] = read-out: Phosphatase and tensin (PTEN), PTEN (gene 5728); assay: LTEA_HepaRG_PTEN: Life Technologies and Expression Analysis (LTEA) Assay for Phosphatase and tensin (PTEN) using HepaRG (AID 2283523)
Method in brief: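 HepaRG, 48 h exposure, 8-pt half-log series from 100 uM top, 0.5% DMSO vehicle, duplicates. Readout: Fluidigm qRT-PCR of PTEN transcript; housekeeping normalization (ACTB, GAPDH, POLR2A). Gain or loss fitted relative to DMSO baseline.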

[18] = read-out: solute carrier (SLC22A1), SLC22A1 (gene 6580); assay: LTEA_HepaRG_SLC22A1: Life Technologies and Expression Analysis (LTEA) Assay for solute carrier (SLC22A1) using HepaRG (AID 2283524)
Method in brief: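 qRT-PCR readout (TaqMan, Fluidigm arrays) of SLC22A1 transcript, normalized to three housekeeping genes; bidirectional curve fit relative to 0.5% DMSO vehicle. Differentiated human HepaRG cells, 48 h chemical exposure, top concentration 100 uM, half-log steps, eight points.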

[19] = read-out: NAD(P)H dehydrogenase [quinone] 1 (NQO1), NQO1 (gene 1728); assay: LTEA_HepaRG_NQO1: Life Technologies and Expression Analysis (LTEA) Assay for NAD(P)H dehydrogenase [quinone] 1 (NQO1) using HepaRG (AID 2283526)
Method in brief: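 qRT-PCR read-out (Fluidigm TaqMan), normalized to three housekeeping genes, after 48 h chemical exposure of HepaRG cells. Concentrations: eight points, top 100 uM, half-log steps, 0.5% DMSO vehicle. Gain or loss of signal fitted relative to DMSO.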

[20] = read-out: succinate dehydrogenase complex iron sulfur subunit B (SDHB), SDHB (gene 6390); assay: LTEA_HepaRG_SDHB: Life Technologies and Expression Analysis (LTEA) Assay for succinate dehydrogenase complex iron sulfur subunit B (SDHB) using HepaRG (AID 2283528)
Method in brief: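 HepaRG, 48 h exposure, 8-pt half-log series from 100 uM in 0.5% DMSO, duplicates. Readout: SDHB mRNA by Fluidigm qRT-PCR vs housekeeping genes; bidirectional fit relative to DMSO.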

Measured: AC50

Chain of Nuclear factor NF-kappa-B p105 subunit (Homo sapiens) (P19838 whole entry, looked up): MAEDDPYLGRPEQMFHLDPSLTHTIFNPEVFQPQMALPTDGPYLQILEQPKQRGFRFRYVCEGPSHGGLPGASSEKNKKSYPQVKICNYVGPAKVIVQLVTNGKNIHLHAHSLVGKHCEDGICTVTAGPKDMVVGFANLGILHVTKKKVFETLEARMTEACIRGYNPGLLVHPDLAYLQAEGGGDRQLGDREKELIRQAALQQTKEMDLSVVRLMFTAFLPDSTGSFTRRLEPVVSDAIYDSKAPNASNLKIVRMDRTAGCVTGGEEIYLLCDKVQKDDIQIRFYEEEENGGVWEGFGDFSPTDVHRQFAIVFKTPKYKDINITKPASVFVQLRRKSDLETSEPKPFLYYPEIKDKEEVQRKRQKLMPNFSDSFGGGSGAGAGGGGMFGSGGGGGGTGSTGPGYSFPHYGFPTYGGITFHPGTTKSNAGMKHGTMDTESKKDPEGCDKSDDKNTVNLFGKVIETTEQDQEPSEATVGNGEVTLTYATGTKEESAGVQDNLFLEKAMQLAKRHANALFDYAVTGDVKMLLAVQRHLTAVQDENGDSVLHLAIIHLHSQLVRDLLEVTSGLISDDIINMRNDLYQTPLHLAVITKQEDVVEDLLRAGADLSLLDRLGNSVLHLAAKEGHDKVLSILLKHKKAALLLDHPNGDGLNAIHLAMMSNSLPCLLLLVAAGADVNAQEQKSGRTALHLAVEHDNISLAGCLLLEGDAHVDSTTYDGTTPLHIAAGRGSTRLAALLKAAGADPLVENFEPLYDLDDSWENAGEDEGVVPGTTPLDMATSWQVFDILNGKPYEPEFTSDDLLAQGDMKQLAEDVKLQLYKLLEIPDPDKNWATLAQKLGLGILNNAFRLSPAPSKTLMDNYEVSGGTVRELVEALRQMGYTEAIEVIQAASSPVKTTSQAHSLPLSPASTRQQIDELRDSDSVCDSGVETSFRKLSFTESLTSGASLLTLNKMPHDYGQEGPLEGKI

O=c1[nH]c(=O)[nH]c(=O)[nH]1
inactive: all assays above

O=C(O)C(F)(F)C(F)(F)C(F)(F)C(F)(F)C(F)(F)C(F)(F)F
active: [1] 22 µM
inactive: all other assays above

CCOP(=S)(OCC)SCSP(=S)(OCC)OCC
active: [1] 9.92 µM | [6] 0.064 µM | [12] 0.09 µM
inactive: all other assays above

CC12CC1(C)C(=O)N(c1cc(Cl)cc(Cl)c1)C2=O (stereo not given)
active: [1] 21.6 µM | [14] 10.3 µM | [18] 11.2 µM
inactive: all other assays above
